The values that follow come from PubChem BioAssay.

Values without a mark were called inactive. For part of these data: Potency and affinity values are given separately. The source made the active and inactive calls. Unless noted, no rule for the calls is given here.

The nature of experiment [1]: antimalarial activity against Dd2 strain (AID 2302;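 active = growth inhibition above 50% at the single 2 µM test dose, taken to imply half-maximal potency below 2 µM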;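 also: 0% = DMSO untreated growth and 100% = chloroquine plus artemisinin killed control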). Particulars: P. falciparum Dd2 in RBCs, LDH growth readout, 72 h; at 2 µM; active compounds read high.
Experiment [2] is described as follows: HepG2 cytotoxicity, primary screen, cytotoxicity control for P. falciparum antimalarial project, cell-based, ATP luminescence (AID 2303;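 active = inhibition above 50%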;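 also: 0% = DMSO wells and 100% = digitonin-killed cells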). To be noted: HepG2 viability, 24-48 h, at 10 µM, active compounds read high.
The target of experiment [3] is L-lactate dehydrogenase (Plasmodium falciparum (isolate CDC / Honduras)) (UniProt Q27743). Nature of the experiment: PfLDH activity inhibition – cell lysate, 3D7 strain, counter-screen for P. falciparum growth inhibition project (AID 2304).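 Also: 0% = vehicle and 100% = reference inhibitor.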 To be noted: P. falciparum 3D7 crude extract, LDH APAD/NBT absorbance; at 2 µM; active compounds read high.
Chain of L-lactate dehydrogenase (Plasmodium falciparum (isolate CDC / Honduras)) (Q27743 whole entry, looked up): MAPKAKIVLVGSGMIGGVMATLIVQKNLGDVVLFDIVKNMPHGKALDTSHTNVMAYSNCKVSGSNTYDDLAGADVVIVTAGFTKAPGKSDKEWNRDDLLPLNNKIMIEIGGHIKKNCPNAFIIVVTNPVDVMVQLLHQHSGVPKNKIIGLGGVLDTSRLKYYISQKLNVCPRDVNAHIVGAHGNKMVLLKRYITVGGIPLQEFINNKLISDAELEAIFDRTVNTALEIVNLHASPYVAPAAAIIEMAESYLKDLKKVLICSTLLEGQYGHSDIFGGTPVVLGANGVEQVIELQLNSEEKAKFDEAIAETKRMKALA
A short description of experiment [4]: inhibition of 3D7 malaria parasite growth – strain 3D7 (AID 2306).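 Also: 0% = DMSO wells and 100% = chloroquine plus artemisinin control wells.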 Particulars: P. falciparum 3D7 erythrocytic growth, LDH absorbance, 72 h; at 2 µM; active compounds read high.
The target of experiment [5] is Calcium-dependent protein kinase 1 (Plasmodium falciparum (isolate 3D7)) (UniProt P62344). Kind of experiment: PfCDPK1 kinase inhibitors, biochemical, TCAMS library (AID 1159585; cut-off not given, nearly all actives have IC50 up to about 0.98 µM;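 also: inhibitors leave more ATP so luminescence rises with inhibition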). To be noted: recombinant PfCDPK1, Kinase-Glo ATP depletion luminescence. (In general: Kinase-Glo reads ATP consumption through a luciferase reaction.)
Chain of Calcium-dependent protein kinase 1 (Plasmodium falciparum (isolate 3D7)) (P62344 whole entry, looked up): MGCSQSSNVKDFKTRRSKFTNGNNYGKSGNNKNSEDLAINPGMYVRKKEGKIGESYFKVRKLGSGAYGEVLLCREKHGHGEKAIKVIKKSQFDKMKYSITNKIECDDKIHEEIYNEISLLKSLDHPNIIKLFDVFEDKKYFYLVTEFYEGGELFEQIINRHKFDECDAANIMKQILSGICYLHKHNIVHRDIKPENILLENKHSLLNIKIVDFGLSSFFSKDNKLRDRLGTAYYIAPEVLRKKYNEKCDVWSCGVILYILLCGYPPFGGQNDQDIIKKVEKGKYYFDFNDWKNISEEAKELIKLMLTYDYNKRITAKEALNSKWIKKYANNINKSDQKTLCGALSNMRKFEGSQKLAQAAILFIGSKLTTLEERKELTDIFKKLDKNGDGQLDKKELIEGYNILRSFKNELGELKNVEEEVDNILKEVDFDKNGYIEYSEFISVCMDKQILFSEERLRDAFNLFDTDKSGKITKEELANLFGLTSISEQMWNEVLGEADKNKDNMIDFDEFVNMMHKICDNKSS
For experiment [6], the target named is Plasmodium falciparum protein kinase 6 (PK6, PF3D7_1337100) (UniProt Q8IDW1). Nature of the experiment: PfPK6 kinase inhibitors, biochemical, TCAMS library (AID 1159586). To be noted: recombinant PfPK6, Kinase-Glo ATP depletion luminescence.
Chain of Plasmodium falciparum protein kinase 6 (PK6, PF3D7_1337100) (Q8IDW1 1-305): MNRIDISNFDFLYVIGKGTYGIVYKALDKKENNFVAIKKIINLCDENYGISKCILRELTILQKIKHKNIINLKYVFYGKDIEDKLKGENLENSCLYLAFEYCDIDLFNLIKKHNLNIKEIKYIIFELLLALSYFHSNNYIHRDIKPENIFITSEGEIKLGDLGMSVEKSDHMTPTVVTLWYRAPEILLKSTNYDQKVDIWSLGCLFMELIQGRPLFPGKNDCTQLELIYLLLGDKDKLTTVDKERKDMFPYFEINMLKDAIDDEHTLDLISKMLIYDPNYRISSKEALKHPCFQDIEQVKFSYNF
Experiment [7] addresses Protein kinase 7 (PK7), Plasmodium falciparum 3D7 (PF3D7_0213400) (UniProt Q7YTF7). Kind of experiment: inhibition of Plasmodium PK7 catalytic activity – biochemical, TCAMS antimalarial set, Kinase-Glo luminescence (AID 1159587). To be noted: recombinant PfPK7, Kinase-Glo ATP depletion luminescence.
For experiment [8], the target named is Calcium-dependent protein kinase 4 (Plasmodium falciparum (isolate 3D7)) (UniProt Q8IBS5). Kind of experiment: PfCDPK4 kinase inhibitors, biochemical, TCAMS library (AID 1159588; cut-off not given, nearly all actives have IC50 up to about 0.91 µM). To be noted: recombinant PfCDPK4, Kinase-Glo ATP depletion luminescence.
Chain of Calcium-dependent protein kinase 4 (Plasmodium falciparum (isolate 3D7)) (Q8IBS5 whole entry, looked up): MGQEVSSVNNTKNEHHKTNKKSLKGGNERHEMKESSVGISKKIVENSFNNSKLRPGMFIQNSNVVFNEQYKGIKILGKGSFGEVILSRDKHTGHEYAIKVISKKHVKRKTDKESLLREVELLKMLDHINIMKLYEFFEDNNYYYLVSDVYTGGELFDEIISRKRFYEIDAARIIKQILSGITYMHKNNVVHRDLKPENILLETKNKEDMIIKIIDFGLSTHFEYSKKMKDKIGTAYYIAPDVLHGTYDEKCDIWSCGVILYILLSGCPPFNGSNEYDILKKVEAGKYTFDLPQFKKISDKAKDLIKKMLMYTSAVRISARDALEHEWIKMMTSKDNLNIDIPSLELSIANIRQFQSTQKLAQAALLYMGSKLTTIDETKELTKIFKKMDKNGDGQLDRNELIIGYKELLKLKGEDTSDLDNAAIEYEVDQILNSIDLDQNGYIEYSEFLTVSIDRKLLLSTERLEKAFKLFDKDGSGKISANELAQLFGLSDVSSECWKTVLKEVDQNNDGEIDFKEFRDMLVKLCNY

Chain of Protein kinase 7 (PK7), Plasmodium falciparum 3D7 (PF3D7_0213400) (Q7YTF7 1-343): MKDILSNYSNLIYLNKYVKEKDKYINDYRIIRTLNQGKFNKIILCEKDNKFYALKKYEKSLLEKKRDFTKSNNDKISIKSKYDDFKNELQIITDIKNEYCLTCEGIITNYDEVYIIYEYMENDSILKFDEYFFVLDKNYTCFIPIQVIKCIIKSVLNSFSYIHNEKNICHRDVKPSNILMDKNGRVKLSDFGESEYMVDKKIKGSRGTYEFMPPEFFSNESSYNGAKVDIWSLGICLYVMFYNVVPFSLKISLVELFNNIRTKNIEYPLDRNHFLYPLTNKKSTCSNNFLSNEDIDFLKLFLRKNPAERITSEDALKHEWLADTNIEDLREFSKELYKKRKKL

By inhibition is commonly meant the change of the read-out against control, counted positive when it falls. Consider `CN1CCN(c2ccnc3cc4c(cc23)N(C(=O)Nc2ccc3c(c2)CCCC3=O)CC4)CC1`, for which the growth inhibition in experiment [1] was 64% (active); in experiment [4], 100% (active). Moreover, the inhibition was 5% in experiment [2] and -5% in experiment [3]. In addition, the outcome in experiment [5], in experiment [6], in experiment [7] and in experiment [8] was inactive.
Consider `CCOC(=O)c1cc2c(CCN3C(=O)c4ccccc4C3=O)cn(C)c2cc1-c1ccncc1`, for which the growth inhibition in experiment [1] is 90% (active); in experiment [4], 101% (active). Also, the inhibition in experiment [2] is 99% (active); in experiment [3], 2%. For the same compound, the outcome in experiment [5], in experiment [6], in experiment [7] and in experiment [8] was inactive.
As to `Cc1cc(C(=O)NCc2ccc(-c3c(C)noc3C)cc2)n(-c2ccccc2)n1`, the growth inhibition is 90% (active) in experiment [1] and 92% (active) in experiment [4]. Moreover, the inhibition in experiment [2] was 4%; in experiment [3] it was 3%. Moreover, the result in experiment [5], in experiment [6], in experiment [7] and in experiment [8] was inactive.
For `N/C(=N/C(=NCCCCCCN=C(/N=C(/N)Nc1ccc(Cl)cc1)N1CCCCC1)N1CCCCC1)Nc1ccc(Cl)cc1`, the growth inhibition in experiment [1] was 98% (active); in experiment [4] it was 100% (active). Also, the inhibition was -7% in experiment [2] and 0% in experiment [3]. Moreover, the result in experiment [5], in experiment [6], in experiment [7] and in experiment [8] was inactive.
Regarding `COc1cccc2c(Oc3ccccc3C)ccnc12`, the figures for the growth inhibition in experiment [1] and in experiment [4] were 45% and 85% (active), respectively. In addition, the inhibition is -7% in experiment [2] and 4% in experiment [3]. The outcome in experiment [5], in experiment [6], in experiment [7] and in experiment [8] was inactive.
`CCOC(=O)c1c[nH]c2c(ccc3ccccc32)c1=O`: the growth inhibition in experiment [1] and in experiment [4] was 96% (active) in each case. Further, the inhibition was -5% in experiment [2] and 3% in experiment [3]. Also, the outcome in experiment [5], in experiment [6], in experiment [7] and in experiment [8] was inactive.
For the compound `COC(=O)CCn1c(C2CCN(CC3CCC(NC(=O)/C=C/c4ccc(Cl)c(Cl)c4)CC3)CC2)nc2ccccc21` (stereo not drawn), the results for the growth inhibition in experiment [1] and in experiment [4] were 10% and 94% (active), respectively. The inhibition in experiment [2] is 14%; in experiment [3], -2%. Further, the outcome in experiment [5], in experiment [6], in experiment [7] and in experiment [8] was inactive.
With `COc1ccc2ccccc2c1CNCCCCCCNCc1c(OC)ccc2ccccc12`, the growth inhibition was 35% in experiment [1] and 101% (active) in experiment [4]. Moreover, the inhibition in experiment [2] was 99% (active); in experiment [3], -2%. Also, the outcome in experiment [5], in experiment [6], in experiment [7] and in experiment [8] was inactive.
In the case of `O=C(Nc1cccc(CN2CCN(Cc3ccc(O)cc3)CC2)c1)c1cc2ccccc2o1`, the growth inhibition in experiment [1] is 12%; in experiment [4] it was 81% (active). The inhibition in experiment [2] was 8%; in experiment [3] it was -3%. Further, the outcome in experiment [5], in experiment [6], in experiment [7] and in experiment [8] was inactive.
Consider `Cn1c(NC2=NC3(c4ccccn4)N=C(Nc4nc5ccccc5n4C)NC3(c3ccccn3)N2)nc2ccccc21` (stereo not drawn), for which the results for the growth inhibition in experiment [1] and in experiment [4] were 44% and 99% (active), respectively. The inhibition in experiment [2] was 12%; in experiment [3] it was 0%. In addition, the result in experiment [5], in experiment [6], in experiment [7] and in experiment [8] was inactive.
Consider `c1ccc(CNc2cc(-c3ccccn3)nc(-c3ccccn3)n2)cc1`, for which the growth inhibition is 89% (active) in experiment [1] and 84% (active) in experiment [4]. In addition, the inhibition was 88% (active) in experiment [2] and -2% in experiment [3]. Also, the outcome in experiment [5], in experiment [6], in experiment [7] and in experiment [8] was inactive.
For the compound `Brc1cc2c(cc1C=NNc1nc(Nc3ccccc3)nc(Nc3ccccc3)n1)OCO2`, the growth inhibition was 32% in experiment [1] and 100% (active) in experiment [4]. Moreover, the inhibition in experiment [2] is -7%; in experiment [3] it was 1%. Also, the outcome in experiment [5], in experiment [6], in experiment [7] and in experiment [8] was inactive.
`NC(=O)NC(=O)C=Cc1ccco1`: the growth inhibition in experiment [1] is -3%; in experiment [4] it was 97% (active). Also, the results for the inhibition in experiment [2] and in experiment [3] were 32% and -7%, respectively. Moreover, the result in experiment [5], in experiment [6], in experiment [7] and in experiment [8] was inactive.
Turning to `c1ccc2[nH]c(CN(Cc3nc4ccccc4[nH]3)Cc3nc4ccccc4[nH]3)nc2c1`, the growth inhibition is 86% (active) in experiment [1] and 81% (active) in experiment [4]. The inhibition was 39% in experiment [2] and -2% in experiment [3]. The outcome in experiment [5], in experiment [6], in experiment [7] and in experiment [8] was inactive.
For `Cc1cc(N[C@@H](CC(C)C)C(=O)NCCOc2ccccc2)nc(Nc2ccccc2)n1`, the growth inhibition in experiment [1] was 9%; in experiment [4] it was 93% (active). Moreover, the results for the inhibition in experiment [2] and in experiment [3] were 9% and -2%, respectively. Further, the result in experiment [5], in experiment [6], in experiment [7] and in experiment [8] was inactive.
Regarding `OCC1CCN(Cc2ccc(-c3ccc(-c4nc5ccc(F)cc5[nH]4)cc3)cc2)CC1`, the growth inhibition in experiment [1] was 95% (active); in experiment [4] it was 100% (active). The inhibition in experiment [2] is 17%; in experiment [3], -1%. Moreover, the result in experiment [5], in experiment [6], in experiment [7] and in experiment [8] was inactive.
Take `Cc1ccc(-c2nnc(Nc3ccc(CC(N)=O)cc3)c3ccccc23)cc1S(=O)(=O)NCC1CCCO1` (stereo not drawn): the growth inhibition is 64% (active) in experiment [1] and 83% (active) in experiment [4]. The inhibition in experiment [2] is -6%; in experiment [3] it was 6%. Further, the outcome in experiment [5], in experiment [6], in experiment [7] and in experiment [8] was inactive.
On to `Cc1[nH]c(C)c(Cc2ccc(Oc3ccc(OC(F)(F)F)cc3)cc2)c(=O)c1Br`, for which the growth inhibition in experiment [1] was 87% (active); in experiment [4], 96% (active). The values for the inhibition in experiment [2] and in experiment [3] were 29% and -1%, respectively. The result in experiment [5], in experiment [6], in experiment [7] and in experiment [8] was inactive.
`COc1ccc(Cc2cccc(C(C(=O)NCc3cc(Cl)cc(Cl)c3)N3CCN(C)CC3)c2)cc1` (stereo not drawn): the growth inhibition was 24% in experiment [1] and 101% (active) in experiment [4]. For the same compound, the inhibition was 8% in experiment [2] and -9% in experiment [3]. Further, the outcome in experiment [5], in experiment [6], in experiment [7] and in experiment [8] was inactive.
As to `Cc1cccc2[nH]c(-c3ccc(-c4cccc(CN5CC(C)OC(C)C5)c4)s3)nc12` (stereo not drawn), the growth inhibition in experiment [1] is 79% (active); in experiment [4], 98% (active). For the same compound, the figures for the inhibition in experiment [2] and in experiment [3] were 6% and -5%, respectively. Besides, the outcome in experiment [5], in experiment [6], in experiment [7] and in experiment [8] was inactive.
Consider `Cc1nn(CC(C)C)c2sc(C(=O)N3CCN(S(=O)(=O)c4ccc(C#N)cc4)CC3)cc12`, for which the growth inhibition in experiment [1] and in experiment [4] was 99% (active) in each case. In addition, the inhibition was 14% in experiment [2] and -2% in experiment [3]. The outcome in experiment [5], in experiment [6], in experiment [7] and in experiment [8] was inactive.
